Assay results published in the supplement of paper PMC8047044.
Values joined by “and” are separate entries in the source; they are usually repeats but may differ in a detail not shown here. Equal values may be shown once. Where a name gives a salt, the structure may show the parent alone.

System: Neuro-2a
Assay: neurite formation score, plate-normalized to DMSO control mean 5.04 (score (0-8 scale)); higher = more or longer neurites
Conditions: 0.1 µM
Experimental: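 Neuro-2a mouse neuroblastoma cells in PLL-coated 96-well plates were pre-treated for 1 h in DMEM(+) with each kinase inhibitor at 0.1 µM, then switched to serum-free DMEM(-) with inhibitor to induce neurite outgrowth and fixed about 2-3 h later. Three blinded observers scored neurite formation from 0 (no neurites) to 8 (long neurites on almost all cells).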

**Q.** O=c1sn(-c2cccc3ccccc23)c(=O)n1Cc1ccccc1 [Tideglusib] was tested. Which neurite formation score did it give?
**A.** 5.08

**Q.** For CCN1CCN(Cc2ccc(-c3cc4c(N[C@H](C)c5ccccc5)ncnc4[nH]3)cc2)CC1, which neurite formation score is on record?
**A.** 4.54

**Q.** For COc1cc2/c(=N/c3ccc(Br)cc3F)nc[nH]c2cc1OCC1CCN(C)CC1 [Vandetanib (ZD6474)], which neurite formation score is on record?
**A.** 5.09

**Q.** Cc1c(F)cc(C(=O)NC2CC2)cc1-c1ccc(C(=O)NCC(C)(C)C)cn1 [Losmapimod] was tested. Which neurite formation score did it give?
**A.** 4.75

**Q.** O=c1cc(-c2ccccc2)oc2c(O)c(O)ccc12 [7,8-Dihydroxyflavone] was tested. Which neurite formation score did it give?
**A.** 5.08

**Q.** How did the neurite formation score turn out when S=C(NCc1ccc2c(c1)OCO2)N1CCN(c2ncnc3c2oc2ccccc23)CC1 [Amuvatinib (MP-470, HPK 56)] was run?
**A.** 4.92

**Q.** COc1cccc(-c2cc(=O)c3ccccc3o2)c1N was tested. Which neurite formation score did it give?
**A.** 5.04

**Q.** Which neurite formation score does the source give for Cn1c(Nc2ccc(C(F)(F)F)cc2)nc2cc(Oc3ccnc(-c4ncc(C(F)(F)F)[nH]4)c3)ccc21 here?
**A.** 4.88

**Q.** How did the neurite formation score turn out when COc1cc(Nc2c(C#N)cnc3cc(OCCCN4CCN(C)CC4)c(OC)cc23)c(Cl)cc1Cl [Bosutinib (SKI-606)] was run?
**A.** 2.71

**Q.** For COc1cc2ncnc(Nc3ccc(F)c(Cl)c3)c2cc1OCCCN1CCOCC1 [Gefitinib (ZD1839)], which neurite formation score is on record?
**A.** 4.88

**Q.** How did the neurite formation score turn out when O=S(=O)(c1cccc2cnccc12)N1CCCNCC1 [Fasudil (HA-1077) HCl] was run?
**A.** 5.21

**Q.** Cc1ccc(-n2nc(C(C)(C)C)cc2NC(=O)Nc2ccc(OCCN3CCOCC3)c3ccccc23)cc1 [BIRB 796 (Doramapimod)] was tested. Which neurite formation score did it give?
**A.** 4.21

**Q.** Cc1ccc(Nc2nccc(N(C)c3ccc4c(C)n(C)nc4c3)n2)cc1S(N)(=O)=O was tested. Which neurite formation score did it give?
**A.** 3.71

**Q.** How did the neurite formation score turn out when O=C1NC(=O)C(c2cnc3ccccn23)=C1c1cn2c3c(cc(F)cc13)CN(C(=O)N1CCCCC1)CC2 was run?
**A.** -0.576

**Q.** For Cc1ncc(-c2ccnc(Nc3ccc(S(C)(=O)=O)cc3)n2)n1C(C)C, which neurite formation score is on record?
**A.** 3.54

**Q.** CNc1nc(Nc2cnn(C3CCN(C4COC4)CC3F)c2Cl)ncc1C(F)(F)F (stereo not given) was tested. Which neurite formation score did it give?
**A.** 4.75

**Q.** For CNC(=O)c1ccc(C)c(-n2c(C)cc(OCc3ccc(F)cc3F)c(Br)c2=O)c1, which neurite formation score is on record?
**A.** 2.21

**Q.** Cc1ccc(NC(=O)c2cccc(C(C)(C)C#N)c2)cc1Nc1ccc2ncn(C)c(=O)c2c1 was tested. Which neurite formation score did it give?
**A.** 4.88

**Q.** How did the neurite formation score turn out when O=C(Nc1ccc2[nH]nc(-c3ccncc3)c2c1)[C@@H]1CCN(CC(=O)N2CCN(c3ccc(-c4ncccn4)cc3)CC2)C1 was run?
**A.** 5.09

**Q.** For Cn1c(=O)c(F)c(Nc2ccc(I)cc2F)c2c(=O)n(C[C@@H](O)CO)cnc21, which neurite formation score is on record?
**A.** 4.42

**Q.** Which neurite formation score does the source give for CC[C@H](CO)Nc1nc(NCc2ccccc2)c2ncn(C(C)C)c2n1 [Roscovitine (Seliciclib,CYC202)] here?
**A.** 4.38

**Q.** For CCCS(=O)(=O)Nc1ccc(F)c(C(=O)c2c[nH]c3ncc(-c4ccc(Cl)cc4)cc23)c1F [Vemurafenib (PLX4032, RG7204)], which neurite formation score is on record?
**A.** 4.04

**Q.** O=S(=O)(c1cccc2c(O)nccc12)N1CCCNCC1 [Hydroxyfasudil hydrochloride] was tested. Which neurite formation score did it give?
**A.** 2.09

**Q.** For c1nc2c(NC3CCCCC3)nc(Nc3ccc(N4CCOCC4)cc3)nc2[nH]1 [Reversine], which neurite formation score is on record?
**A.** 4.92

**Q.** How did the neurite formation score turn out when O=C(COc1ccc(Cl)cc1)NC1CCC(NC(=O)COc2ccc(Cl)cc2)CC1 (stereo not drawn) [ISRIB (trans-isomer)] was run?
**A.** 4.42

**Q.** For Oc1ccc(-c2nc(-c3ccc(F)cc3)c(-c3ccncc3)[nH]2)cc1, which neurite formation score is on record?
**A.** 4.71

**Q.** How did the neurite formation score turn out when C[C@@H]1CCN(C(=O)CC#N)C[C@@H]1N(C)c1ncnc2[nH]ccc12 was run?
**A.** 3.92 and 5.58

**Q.** With CC(C)NC[C@@H](C(=O)N1CCN(c2ncnc3c2[C@H](C)C[C@H]3O)CC1)c1ccc(Cl)cc1 as the molecule, how does the neurite formation score read?
**A.** 5.04

**Q.** For CNC(=O)c1ccccc1Sc1ccc2c(/C=C/c3ccccn3)n[nH]c2c1, which neurite formation score is on record?
**A.** 4.54

**Q.** For COc1cc(OC)c(/C=C/S(=O)(=O)Cc2ccc(OC)c(NCC(=O)O)c2)c(OC)c1, which neurite formation score is on record?
**A.** 3.04

**Q.** With NC1(Cc2ccc(Cl)cc2)CCN(c2ncnc3[nH]ccc23)CC1 as the molecule, how does the neurite formation score read?
**A.** 4.92

**Q.** How did the neurite formation score turn out when Cc1cc(CN2CCN(c3c(Br)cnc4nc(-c5ccc(N6CCN(C)CC6)cc5)[nH]c34)CC2)no1 was run?
**A.** 4.76

**Q.** Which neurite formation score does the source give for COc1c(OCCCN2CCOCC2)ccc2c3n(c(=NC(=O)c4cnc(N)nc4)nc12)CCN3 [BAY 80-6946 (Copanlisib)] here?
**A.** 4.76

**Q.** Which neurite formation score does the source give for COCCOc1ccc2c(c1)ncn2-c1ccc2cccc(N3CCC(N)CC3)c2n1 here?
**A.** 5.08

**Q.** For Cc1ccc(NC(=O)c2ccc(CN3CCN(C)CC3)cc2)cc1Nc1nc(-c2cccnc2)cs1 [Masitinib (AB1010)], which neurite formation score is on record?
**A.** 4.38

**Q.** How did the neurite formation score turn out when CN([C@@H](Cc1ccc(OS(=O)(=O)c2cccc3cnccc23)cc1)C(=O)N1CCN(c2ccccc2)CC1)S(=O)(=O)c1cccc2cnccc12 was run?
**A.** 4.54

**Q.** For Nc1ccc(-c2ccc3ncc4ccc(=O)n(-c5cccc(C(F)(F)F)c5)c4c3c2)cn1 [Torin 2], which neurite formation score is on record?
**A.** 3.42

**Q.** For Cc1nc(NC(=O)N2CCC[C@H]2C(N)=O)sc1-c1ccnc(C(C)(C)C(F)(F)F)c1, which neurite formation score is on record?
**A.** 5.21

**Q.** Which neurite formation score does the source give for N#CC[C@H](C1CCCC1)n1cc(-c2ncnc3[nH]ccc23)cn1 [Ruxolitinib phosphate] here?
**A.** 4.92

**Q.** Which neurite formation score does the source give for CN(c1ccccc1CNc1nc(Nc2ccc3c(c2)CC(=O)N3)ncc1C(F)(F)F)S(C)(=O)=O here?
**A.** 3.58
